# PubChem BioAssay (Tox21)
# Several values for one entry are separate records, joined by “and”; a condition that tells them apart may be missing. Identical values can stand only once. Results filed as inconclusive are left out. Where a call stands in place of a potency, no number is given. More than one record can exist for a structure, and the calls need not agree. Activity calls are given as the source filed them. Unless noted, calls come from the whole dose curve.
# How the values were obtained:
# [1] = qHTS assay to identify small molecule antagonists of the sonic hedgehog signaling (Shh) pathway (AID 1259369); note: nearly all actives have a fitted effect of over 45% in size; note: potency is the fitted concentration of half-maximal effect
# How it was run: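 NIH/3T3-derived 3T3Gli1-Luc cells with stably integrated Gli1-Luc reporter were preincubated 4hr at 37 C, then given compounds in DMSO plus Shh conditioned medium and incubated 24hr. Firefly luciferase luminescence read after 30min reagent at room temperature.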
# [2] = biological target: Estrogen receptor beta (Homo sapiens) (UniProt Q92731); experiment: qHTS assay to identify small molecule agonists of the estrogen receptor beta (ER-beta) signaling pathway (AID 1259377; active = well fitted activation curve with a large enough effect in the signal ratio in the repeat runs, not every such curve was filed as active; the % refers to the signal ratio)
# How it was run: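 A UAS-controlled beta-lactamase reporter in ER-beta-UAS-bla HEK293T cells reports receptor activation. Compounds act for 16 hr at 37C in 2% charcoal-stripped serum, and a FRET substrate is read by fluorescence after 2 hours.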
# [3] = biological target: Estrogen receptor beta (Homo sapiens) (UniProt Q92731); experiment: qHTS assay to identify small molecule antagonists of the estrogen receptor beta (ER-beta) signaling pathway (AID 1259378; active = well fitted inhibition curve with a large enough effect in the signal ratio in the repeat runs, not every such curve was filed as active; the % refers to the signal ratio; note: potency is the fitted concentration of half-maximal effect)
# How it was run: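 ER-beta-UAS-bla HEK293T cells in 2% charcoal-stripped FBS medium treated with compound plus 1nM final 17-beta-estradiol for 16 hr at 37C. Beta-lactamase reporter read by FRET substrate fluorescence after 2 hours at room temperature.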
# [4] = qHTS assay to identify small molecule agonists of the androgen receptor (AR) signaling pathway in the presence of an antagonist - cell viability counter screen (AID 1259379; active = well fitted curve in the direction sought with a large enough effect in the repeat runs; an effect the other way counts as inactive or inconclusive; note: nearly all actives have a fitted effect of over 25% in size; note: potency is the fitted concentration of half-maximal effect)
# How it was run: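 MDA-kb2 human breast carcinoma cells (stable MMTV-luciferase, AR/GR responsive) were seeded 3,000 cells/well, pre-incubated 5 hr at 37C without CO2, then given 3.0uM nilutamide and compounds at 15 concentrations for 16 hr. Viability was read by CellTiter-Fluor fluorescence.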
# [5] = qHTS assay to identify small molecule agonists of the estrogen receptor beta (ER-beta) signaling pathway - cell viability counter screen (AID 1259380; active = well fitted curve in the direction sought with a large enough effect in the repeat runs; an effect the other way counts as inactive or inconclusive; note: nearly all actives have a fitted effect of over 30% in size; note: potency is the fitted concentration of half-maximal effect)
# How it was run: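 ER-beta-UAS-bla HEK293T cells in medium with 2% charcoal-stripped FBS were preincubated 6 hr at 37C, dosed with compound in DMSO for 16 hr, then after the bla read, CellTiter-Glo was added for 30 min at room temperature; luminescence recorded.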
# [6] = qHTS assay to identify small molecule antagonists of the estrogen receptor beta (ER-beta) signaling pathway - cell viability counter screen (AID 1259382; active = well fitted curve in the direction sought with a large enough effect in the repeat runs; an effect the other way counts as inactive or inconclusive; note: nearly all actives have a fitted effect of over 55% in size; note: potency is the fitted concentration of half-maximal effect)
# How it was run: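 ER-beta-UAS-bla HEK293T cells (2,000/well, 2% charcoal-stripped FBS) were pre-incubated 6 hr at 37C, then given compound plus 1nM final 17-beta-estradiol for 16 hr. Viability was read in the same wells by CellTiter-Glo luminescence after 30 min at room temperature.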
# [7] = qHTS assay to identify small molecule agonists or antagonists of the thyroid stimulating hormone receptor (TSHR) signaling pathway - wild type cell line counter screen (AID 1259384)
# How it was run: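 Wild-type Hek293 cells, 800/well, 18 h at 37C, then compound with Ro20-1724 for 30 min RT. cAMP by HTRF (cAMP-d2/anti-cAMP cryptate), 1 h RT, fluorescence read. 15 concentrations, triplicates.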
# [8] = biological target: Thyrotropin receptor (Homo sapiens) (UniProt P16473); experiment: qHTS assay to identify small molecule antagonists of the thyroid stimulating hormone receptor (TSHR) signaling pathway (AID 1259385); note: nearly all actives have a fitted effect of over 20% in size
# How it was run: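 TSHR-HEK293 cells (800/well) plated 18 h, then compounds with Ro20-1724 and TSH at 1.5 ng/mL final, 30 min at room temperature. cAMP quantified by HTRF (cAMP-d2/anti-cAMP-cryptate, 1 h); 15 concentrations in triplicate.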
# [9] = qHTS assay to identify small molecule agonists of the estrogen receptor alpha (ER-alpha) signaling pathway in the presence of an antagonist - cell viability counter screen (AID 1259386; active = well fitted curve in the direction sought with a large enough effect in the repeat runs; an effect the other way counts as inactive or inconclusive;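 note: cells exposed to compounds for 22 h at 37 °C before the viability read; nearly all actives have a fitted effect of over 30% in size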; note: potency is the fitted concentration of half-maximal effect)
# How it was run: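 VM7Luc4E2 cells (endogenous full-length ER-alpha, 4×ERE-luciferase) were held 5 days in phenol red-free medium with 10% charcoal-stripped FBS, plated, then given 10.0nM ICI-182,780 and compounds at 15 concentrations for 22hr at 37C; viability read by CellTiter-Fluor fluorescence.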
# [10] = biological target: Progesterone receptor (Homo sapiens) (UniProt P06401); experiment: qHTS assay to identify small molecule agonists of the progesterone receptor (PR) signaling pathway (AID 1346784); note: nearly all actives have a fitted effect of over 30% in size
# How it was run: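 Agonist mode, quantitative HTS format in a HEK 293T line expressing a UAS-controlled beta-lactamase reporter; 16 hr compound exposure at 37C in 2% charcoal-stripped FBS, then LiveBLAzer B/G FRET fluorescence.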
# [11] = biological target: Progesterone receptor (Homo sapiens) (UniProt P06401); experiment: qHTS assay to identify small molecule antagonists of the progesterone receptor (PR) signaling pathway (AID 1346795; active = well fitted inhibition curve with a large enough effect in the signal ratio in the repeat runs, not every such curve was filed as active; the % refers to the signal ratio; note: potency is the fitted concentration of half-maximal effect)
# How it was run: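 HEK293T PR-UAS-bla reporter cells in charcoal-stripped serum (2%) received compound after a 6 hr settling period, followed by R5020 agonist at 1 nM final; 16 hr incubation preceded the FRET substrate step and fluorescence measurement.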
# [12] = qHTS assay to identify small molecule antagonists of the progesterone receptor (PR) signaling pathway - cell viability counter screen (AID 1346798; active = well fitted curve in the direction sought with a large enough effect in the repeat runs; an effect the other way counts as inactive or inconclusive; note: nearly all actives have a fitted effect of over 50% in size; note: potency is the fitted concentration of half-maximal effect)
# How it was run: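 Same-well multiplex: after 16 hr at 37C with compound and R5020 stimulation, HEK293T cells carrying a UAS-bla reporter received LiveBLAzer substrate (2 hr RT), then CellTiter-Glo (30 min RT) for luminescent viability.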
# [13] = qHTS assay to identify small molecule agonists of the progesterone receptor (PR) signaling pathway - cell viability counter screen (AID 1346799); note: nearly all actives have a fitted effect of over 45% in size; note: potency is the fitted concentration of half-maximal effect
# How it was run: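 Counter screen for cytotoxicity: compound-treated PR-UAS-bla HEK293T cells (16 hr, 37C, 5% CO2) were assayed with CellTiter-Glo, luminescence measured after 30 min at room temperature.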
# [14] = qHTS assay to identify small molecule antagonists of the TGF-beta/Smad signaling pathway - cell viability counter screen (AID 1346824; active = well fitted curve in the direction sought with a large enough effect in the repeat runs; an effect the other way counts as inactive or inconclusive; note: nearly all actives have a fitted effect of over 50% in size; note: potency is the fitted concentration of half-maximal effect)
# How it was run: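 SBE-bla HEK 293T cells, incubated overnight, then compound plus 0.25 ng/mL TGF-beta1 (stock added) for 5 hr at 37 C. Viability was read in the same wells by CellTiter-Glo luminescence after 30 min at room temperature.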
# [15] = qHTS assay to identify small molecule agonists of the TGF-beta/Smad signaling pathway - cell viability counter screen (AID 1346829; active = well fitted curve in the direction sought with a large enough effect in the repeat runs; an effect the other way counts as inactive or inconclusive; note: nearly all actives have a fitted effect of over 45% in size; note: potency is the fitted concentration of half-maximal effect)
# How it was run: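 SBE-bla HEK 293T cells plated overnight, compound exposure 5 hr at 37 C. Viability read in the same wells by CellTiter-Glo luminescence after 30 min at room temperature, following the beta-lactamase read.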
# [16] = biological target: Thyrotropin-releasing hormone receptor (Homo sapiens) (UniProt P34981); experiment: qHTS assay to identify small molecule antagonists of the thyrotropin-releasing hormone receptor (TRHR) signaling pathway (AID 1346877; active = well fitted inhibition curve with a large enough effect in the repeat runs, not every such curve was filed as active; note: series mostly up to about 51 µM)
# How it was run: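 TRHR-expressing HEK293 cells were seeded, cultured 18 h at 37 °C, then loaded with calcium dye for 2 h. Compounds were pre-incubated 5 min at room temperature before 1 nM TRH (final) was added, and kinetic fluorescence was recorded for 3 min.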
# [17] = biological target: Thyrotropin-releasing hormone receptor (Homo sapiens) (UniProt P34981); experiment: qHTS assay to identify small molecule agonists of the thyrotropin-releasing hormone receptor (TRHR) signaling pathway (AID 1346891); note: series mostly up to about 58 µM
# How it was run: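 Agonist-mode calcium mobilisation screen: TRHR-transfected HEK293 cells cultured overnight (18 h), dye-loaded for 2 h at 37 °C, exposed to compounds, and monitored by fluorescence for 3 min.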
# [18] = biological target: Androgen receptor (Homo sapiens) (UniProt P10275); experiment: qHTS assay to identify small molecule agonists of the androgen receptor (AR) signaling pathway in the presence of an antagonist (AID 1259381); note: nearly all actives have a fitted effect of over 15% in size
# How it was run: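 MDA-kb2 human breast carcinoma cells carrying an MMTV-luciferase reporter (AR- and GR-responsive) were treated with compounds at 15 concentrations plus 3.0uM final nilutamide for 16hr at 37C without CO2; luminescence was read after ONE-Glo addition.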
# [19] = biological target: Estrogen receptor (Homo sapiens) (UniProt P03372); experiment: qHTS assay to identify small molecule agonists of the estrogen receptor alpha (ER-alpha) signaling pathway in the presence of an antagonist (AID 1259383); note: top concentration of the series differs between compounds; nearly all actives have a fitted effect of over 15% in size
# How it was run: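 VM7Luc4E2 cells (endogenous full-length ER-alpha, 4×ERE-luciferase) were precultured 5 days in phenol red-free medium with 10% charcoal-stripped FBS, given 10.0nM ICI-182,780 (final), then treated with compounds at 15 concentrations for 22hr at 37C; luminescence read with ONE-Glo.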
# [20] = qHTS assay to identify small molecule agonists of the TGF-beta/Smad signaling pathway (AID 1346859; active = well fitted activation curve with a large enough effect in the signal ratio in the repeat runs, not every such curve was filed as active; the % refers to the signal ratio; note: series mostly up to about 77 µM)
# How it was run: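 Smad-responsive beta-lactamase reporter cells (HEK 293T) received compounds from DMSO stocks after overnight attachment, were incubated 5 hr, then treated 2 hr with FRET substrate before dual-emission fluorescence measurement (405 nm excitation).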
# Chain of Estrogen receptor beta (Homo sapiens) (Q92731 whole entry, looked up): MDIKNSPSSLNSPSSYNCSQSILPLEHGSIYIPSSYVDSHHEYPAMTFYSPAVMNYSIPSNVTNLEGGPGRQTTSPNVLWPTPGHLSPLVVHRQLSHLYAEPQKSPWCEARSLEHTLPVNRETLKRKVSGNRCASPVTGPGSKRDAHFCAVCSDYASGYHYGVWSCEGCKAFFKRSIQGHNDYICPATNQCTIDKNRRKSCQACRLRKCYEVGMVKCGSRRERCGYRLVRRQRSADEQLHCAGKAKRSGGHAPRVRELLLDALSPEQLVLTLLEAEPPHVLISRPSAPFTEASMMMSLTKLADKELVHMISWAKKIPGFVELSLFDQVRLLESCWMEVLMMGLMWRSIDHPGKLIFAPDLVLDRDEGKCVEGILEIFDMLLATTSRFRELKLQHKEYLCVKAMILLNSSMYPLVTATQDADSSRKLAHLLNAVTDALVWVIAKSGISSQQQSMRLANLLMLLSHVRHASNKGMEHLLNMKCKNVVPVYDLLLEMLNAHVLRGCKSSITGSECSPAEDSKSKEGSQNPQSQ
# Chain of Androgen receptor (Homo sapiens) (P10275 whole entry, looked up): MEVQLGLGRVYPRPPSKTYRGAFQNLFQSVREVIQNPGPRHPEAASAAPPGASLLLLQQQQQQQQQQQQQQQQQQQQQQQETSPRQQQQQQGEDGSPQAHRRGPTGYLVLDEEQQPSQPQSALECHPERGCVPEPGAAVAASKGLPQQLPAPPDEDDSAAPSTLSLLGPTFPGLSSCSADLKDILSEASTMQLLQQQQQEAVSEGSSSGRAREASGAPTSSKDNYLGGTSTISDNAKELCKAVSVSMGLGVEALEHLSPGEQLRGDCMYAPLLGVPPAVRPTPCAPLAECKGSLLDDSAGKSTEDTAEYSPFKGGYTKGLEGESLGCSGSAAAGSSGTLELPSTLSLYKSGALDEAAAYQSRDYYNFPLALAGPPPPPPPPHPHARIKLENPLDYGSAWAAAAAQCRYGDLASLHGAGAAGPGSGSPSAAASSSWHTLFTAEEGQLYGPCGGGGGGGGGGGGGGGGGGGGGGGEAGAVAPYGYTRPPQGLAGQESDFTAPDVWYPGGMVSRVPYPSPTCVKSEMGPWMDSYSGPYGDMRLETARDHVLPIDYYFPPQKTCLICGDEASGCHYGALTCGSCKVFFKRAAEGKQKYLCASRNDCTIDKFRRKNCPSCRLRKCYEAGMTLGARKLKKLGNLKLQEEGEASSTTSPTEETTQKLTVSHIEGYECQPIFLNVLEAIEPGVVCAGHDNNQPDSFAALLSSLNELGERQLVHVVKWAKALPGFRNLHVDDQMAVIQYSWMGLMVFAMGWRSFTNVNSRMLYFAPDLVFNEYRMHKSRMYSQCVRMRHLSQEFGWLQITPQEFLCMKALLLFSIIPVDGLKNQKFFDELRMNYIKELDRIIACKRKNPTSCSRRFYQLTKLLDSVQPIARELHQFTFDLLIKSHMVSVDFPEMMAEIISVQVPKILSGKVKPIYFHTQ
# Chain of Thyrotropin-releasing hormone receptor (Homo sapiens) (P34981 whole entry, looked up): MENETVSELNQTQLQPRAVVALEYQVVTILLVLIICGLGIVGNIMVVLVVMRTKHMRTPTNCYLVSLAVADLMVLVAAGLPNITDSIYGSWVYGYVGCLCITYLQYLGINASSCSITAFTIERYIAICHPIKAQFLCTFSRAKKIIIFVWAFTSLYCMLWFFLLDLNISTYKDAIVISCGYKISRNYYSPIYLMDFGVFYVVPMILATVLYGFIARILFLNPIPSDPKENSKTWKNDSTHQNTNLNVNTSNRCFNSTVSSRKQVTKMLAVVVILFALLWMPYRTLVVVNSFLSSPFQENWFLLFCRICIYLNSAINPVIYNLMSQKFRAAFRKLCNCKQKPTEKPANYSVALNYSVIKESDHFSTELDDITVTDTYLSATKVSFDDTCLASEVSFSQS
# Chain of Progesterone receptor (Homo sapiens) (P06401 whole entry, looked up): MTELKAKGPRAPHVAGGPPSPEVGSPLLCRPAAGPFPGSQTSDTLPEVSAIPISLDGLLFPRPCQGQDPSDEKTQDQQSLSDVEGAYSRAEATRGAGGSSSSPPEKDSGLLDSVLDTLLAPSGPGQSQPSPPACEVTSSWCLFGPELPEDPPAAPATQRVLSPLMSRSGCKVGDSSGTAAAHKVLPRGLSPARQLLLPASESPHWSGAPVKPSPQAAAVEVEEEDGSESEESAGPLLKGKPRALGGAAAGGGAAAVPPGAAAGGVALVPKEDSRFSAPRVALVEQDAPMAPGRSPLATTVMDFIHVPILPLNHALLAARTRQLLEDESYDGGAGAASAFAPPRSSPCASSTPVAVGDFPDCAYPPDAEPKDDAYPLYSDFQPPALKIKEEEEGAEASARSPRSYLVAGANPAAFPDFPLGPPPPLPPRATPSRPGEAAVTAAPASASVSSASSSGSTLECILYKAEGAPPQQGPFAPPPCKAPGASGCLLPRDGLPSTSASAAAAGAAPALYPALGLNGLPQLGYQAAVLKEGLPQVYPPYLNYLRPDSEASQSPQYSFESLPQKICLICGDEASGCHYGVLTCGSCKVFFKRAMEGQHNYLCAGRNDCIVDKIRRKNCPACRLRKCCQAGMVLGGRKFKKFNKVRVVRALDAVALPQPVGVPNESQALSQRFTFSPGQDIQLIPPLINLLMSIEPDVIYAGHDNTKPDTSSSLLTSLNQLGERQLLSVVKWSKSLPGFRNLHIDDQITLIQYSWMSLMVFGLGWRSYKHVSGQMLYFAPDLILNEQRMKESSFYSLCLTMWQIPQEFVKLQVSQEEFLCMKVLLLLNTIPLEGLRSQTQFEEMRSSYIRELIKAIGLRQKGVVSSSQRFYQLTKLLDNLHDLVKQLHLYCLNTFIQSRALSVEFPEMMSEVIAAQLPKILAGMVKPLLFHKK
# Chain of Thyrotropin receptor (Homo sapiens) (P16473 whole entry, looked up): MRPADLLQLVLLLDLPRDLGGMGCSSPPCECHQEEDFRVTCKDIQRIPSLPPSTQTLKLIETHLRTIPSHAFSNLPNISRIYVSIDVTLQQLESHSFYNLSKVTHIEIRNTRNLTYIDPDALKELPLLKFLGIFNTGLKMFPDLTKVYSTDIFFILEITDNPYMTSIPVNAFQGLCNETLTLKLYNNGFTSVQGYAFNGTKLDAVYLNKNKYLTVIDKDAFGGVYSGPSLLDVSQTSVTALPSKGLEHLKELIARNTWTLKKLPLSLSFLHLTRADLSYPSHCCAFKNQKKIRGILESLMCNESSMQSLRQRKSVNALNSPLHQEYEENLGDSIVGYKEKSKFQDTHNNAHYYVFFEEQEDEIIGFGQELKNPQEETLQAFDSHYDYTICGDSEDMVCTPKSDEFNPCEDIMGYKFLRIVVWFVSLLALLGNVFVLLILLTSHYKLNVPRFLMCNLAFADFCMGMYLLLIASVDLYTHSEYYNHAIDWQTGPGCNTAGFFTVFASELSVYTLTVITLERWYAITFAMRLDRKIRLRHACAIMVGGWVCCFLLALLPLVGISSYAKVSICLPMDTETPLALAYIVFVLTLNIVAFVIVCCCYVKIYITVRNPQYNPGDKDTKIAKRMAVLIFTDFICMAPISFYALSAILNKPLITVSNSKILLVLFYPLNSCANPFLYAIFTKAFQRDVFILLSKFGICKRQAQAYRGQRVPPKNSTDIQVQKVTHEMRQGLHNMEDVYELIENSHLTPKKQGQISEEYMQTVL
# Chain of Estrogen receptor (Homo sapiens) (P03372 whole entry, looked up): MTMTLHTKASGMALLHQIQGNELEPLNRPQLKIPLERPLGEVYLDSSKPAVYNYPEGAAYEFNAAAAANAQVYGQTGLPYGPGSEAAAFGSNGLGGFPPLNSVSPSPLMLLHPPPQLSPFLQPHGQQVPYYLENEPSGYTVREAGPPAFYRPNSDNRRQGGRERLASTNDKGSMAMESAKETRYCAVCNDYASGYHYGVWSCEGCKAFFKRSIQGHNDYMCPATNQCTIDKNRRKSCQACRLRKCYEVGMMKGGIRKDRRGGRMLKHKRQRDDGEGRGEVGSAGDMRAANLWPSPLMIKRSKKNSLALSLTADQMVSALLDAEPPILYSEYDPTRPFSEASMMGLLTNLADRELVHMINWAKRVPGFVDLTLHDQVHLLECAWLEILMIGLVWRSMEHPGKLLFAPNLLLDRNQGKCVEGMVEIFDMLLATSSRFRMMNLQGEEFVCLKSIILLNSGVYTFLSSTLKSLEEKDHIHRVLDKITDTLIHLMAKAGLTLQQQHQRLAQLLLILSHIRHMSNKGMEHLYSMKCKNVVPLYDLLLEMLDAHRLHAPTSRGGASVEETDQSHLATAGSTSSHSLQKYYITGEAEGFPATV
SMILES,Potency [1],outcome [2],Potency [3],Potency [4],Potency [5],Potency [6],Potency [7],Potency [8],Potency [9],Potency [10],Potency [11],Potency [12],Potency [13],Potency [14],Potency [15],Potency [16],Potency [17],Potency [18],Potency [19],outcome [20]
O=C(Cl)c1cccc(C(=O)Cl)c1,inactive,inactive,inactive,inactive,inactive,inactive,inactive,inactive,inactive,inactive,inactive,inactive,inactive,inactive,inactive,inactive,inactive,–,–,–
CCN(CC)C(=S)SSC(=S)N(CC)CC,217 nM (active) and 7.9 nM (active) and 1.33 µM (active),inactive,–,inactive,222 nM (active) and 133 nM (active),–,inactive,inactive,inactive,inactive,0.237 µM (active),–,inactive,inactive,–,inactive,inactive,inactive,inactive,–
O=C(O[C@@H]1Cc2c(O)cc(O)cc2O[C@@H]1c1cc(O)c(O)c(O)c1)c1cc(O)c(O)c(O)c1,27.4 µM (active),inactive,inactive,54.6 µM (active),inactive,inactive,–,–,54.6 µM (active) and 46.8 µM (active),inactive,inactive,inactive,inactive,inactive,inactive,inactive,inactive,–,inactive,inactive
C=CC(=O)OCCCCCCOC(=O)C=C,19.6 µM (active) and 19.3 µM (active),inactive,54.5 µM (active),–,24.3 µM (active),inactive,inactive,–,inactive,inactive,inactive,inactive,inactive,inactive,–,inactive,inactive,inactive,inactive,inactive
CCCCCCC(O)CCCCCCCCCCC(=O)O (stereo not drawn),27.4 µM (active),inactive,inactive,inactive,inactive and 48.6 µM (active),inactive and 30.6 µM (active),inactive,inactive,inactive,inactive,–,–,48.7 µM (active) and 15.4 µM (active),inactive,–,inactive,inactive,–,–,–
Cc1cc(OCCOCC[N+](C)(C)Cc2ccccc2)ccc1C(C)(C)CC(C)(C)C,10.8 µM (active) and 6.68 µM (active),inactive,–,54.2 µM (active) and 29.8 µM (active),27.1 µM (active) and 13.3 µM (active),21.6 µM (active) and 13.3 µM (active),inactive,inactive,–,inactive,–,54.2 µM (active) and 26.6 µM (active),27.1 µM (active) and 13.3 µM (active),43.4 µM (active) and 23.9 µM (active),43.4 µM (active) and 23.9 µM (active),inactive,inactive,inactive,inactive,inactive
COC(c1ccccc1)(c1ccccc1)[C@H](Oc1nc(C)cc(C)n1)C(=O)O,inactive,inactive,inactive,inactive,–,inactive,inactive,–,inactive,inactive,inactive,–,inactive,inactive,inactive,–,–,–,–,–
c1ccc2n[nH]nc2c1,inactive,inactive,inactive,inactive,inactive,inactive,inactive,inactive,inactive,inactive,inactive,inactive,inactive,inactive,inactive,–,–,–,–,inactive
c1cnc2cc3c(cc2n1)C1CNCC3C1,inactive,inactive,inactive,inactive,inactive,inactive,–,–,inactive,inactive,inactive,inactive,inactive,inactive,–,inactive,inactive,–,inactive,–
O=c1n(CC2CO2)c(=O)n(CC2CO2)c(=O)n1CC1CO1 (stereo not drawn),963 nM (active) and 3.06 µM (active),inactive,inactive,–,inactive,inactive,inactive,inactive,inactive,inactive,–,inactive,–,inactive,–,inactive,inactive,–,inactive,inactive
CC(=O)OCC1=C(C(=O)O)N2C(=O)[C@@H](NC(=O)Cc3cccs3)[C@H]2SC1,inactive,inactive,inactive,inactive,inactive,inactive,inactive,–,inactive,inactive,inactive,inactive,inactive,inactive,inactive,inactive,inactive,–,–,inactive
C/C=C/c1ccc(OCC)c(O)c1,inactive,inactive,inactive,inactive,inactive,inactive,inactive,inactive,inactive,inactive,inactive,inactive,inactive,inactive,–,inactive,inactive,–,–,–
